This is a sample that favours compounds with a hit; in the whole collection about 3.3% have one here.
Sm TGR inh – inhibitors of Schistosoma mansoni thioredoxin glutathione reductase. Potency, µM (titrated, usually from 114 µM), for inactives: at the top dose activity change, negative = inhibition, most hits filed as inhibitors. purified TGR, DTNB reduction, TNB absorbance 405 nm. 360,000 compounds, 3% hits. AID 485364; note: % is set by controls: 0 for no effect and ±100 for the full control effect; nearly all actives have a fitted effect of over 60% in size
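First, TGR (20 nM dispensed) and NADPH were mixed with compound. Second, a 15 min room-temperature incubation followed. Third, further NADPH and then DTNB were added to start the reaction. Finally, TNB absorbance was monitored kinetically.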
LmPK inhibitor – inhibitors of Leishmania mexicana pyruvate kinase; Potency, µM (highest dose often 57.5 µM), inactives show at the top dose activity change, negative = inhibition, actives largely listed as inhibitors; purified LmPK, Kinase-Glo ATP luminescence, 1 h; Q27686; AID 1721; 290,000 compounds, 0.37% hits; note: % is set by controls: 0 for no effect and ±100 for the full control effect
Target sequence (Q27686 whole entry, looked up): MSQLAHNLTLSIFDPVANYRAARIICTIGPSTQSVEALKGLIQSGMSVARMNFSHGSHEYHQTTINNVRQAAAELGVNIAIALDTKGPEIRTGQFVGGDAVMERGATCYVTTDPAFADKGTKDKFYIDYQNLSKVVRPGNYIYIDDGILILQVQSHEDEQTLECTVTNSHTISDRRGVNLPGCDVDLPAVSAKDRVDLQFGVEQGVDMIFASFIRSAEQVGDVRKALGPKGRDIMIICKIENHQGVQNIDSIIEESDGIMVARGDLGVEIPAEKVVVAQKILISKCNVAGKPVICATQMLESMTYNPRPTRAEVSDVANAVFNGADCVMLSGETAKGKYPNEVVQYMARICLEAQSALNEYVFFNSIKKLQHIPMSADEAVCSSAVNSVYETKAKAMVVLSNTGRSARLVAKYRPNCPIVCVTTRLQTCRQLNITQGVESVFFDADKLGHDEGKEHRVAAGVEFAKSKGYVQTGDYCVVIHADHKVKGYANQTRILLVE
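In 50 mM imidazole pH 7.2 with 7 mM MgCl2, LmPK (0.1 nM) turned over PEP (0.5 mM) and ADP (0.1 mM) for 1 h at room temperature. Luciferase read-out of ATP.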
NS1 inh – blocks influenza NS1 protein function; Potency, µM (titrated, usually from 46.1 µM), for inactives: at the top dose activity, positive = more growth; 270,000 compounds, 0.4% hits; AID 2326; calls by dose curve; note: actives are rising curves; nearly all actives have a fitted effect of over 50% in size
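S. cerevisiae expressing influenza A NS1, grown in glucose, washed, then diluted 1:100 into pH 6.0 -URA galactose medium with 23 nl compound. Growth recovery read as OD600; NS1-free strain serves as control.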
RE007 growth inh – less growth of the S. pombe RE007 Vpr strain | AID 651644 | S. pombe RE007 Vpr strain, BacTiter-Glo ATP luminescence, 24 h | Potency, µM (titrated, usually from 92.2 µM), for inactives: top-dose activity change, negative = less growth, hits mostly inhibitors | 360,000 compounds, 0.21% hits; active = well fitted falling curve with a large enough effect; inconclusive = small, poorly fitted or top-dose-only effect; inactive = no such curve, though single readings can be large or run the other way; note: % is set by controls: 0 for no effect and ±100 for the full control effect; nearly all actives have a fitted effect of over 50% in size
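Fission yeast strain RE007, carrying one chromosomally integrated HIV-1 vpr copy, was seeded at OD 0.01 in PMG+AL medium with 23 nL pinned compound. After 24 h at 30 °C and 99% humidity, viability was read by BacTiter-Glo luminescence.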
Tb PYK inh – T. brucei pyruvate kinase inhibition; AID 624173; Potency, µM (series often up to 76.8 µM), for the others: at the highest dose activity, negative = inhibition, hits mostly inhibitors; 410,000 compounds, 0.12% hits; TbPYK enzyme, Kinase-Glo Plus ATP luminescence, 45 min; note: % is set by controls: 0 for no effect and ±100 for the full control effect; nearly all actives have a fitted effect of over 50% in size
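In this concentration-response screen, enzyme-free wells defined baseline while DMSO plates tracked drift. Each reaction combined TbPYK, substrate, compound and 130 uM ADP for 45 min at room temperature. Kinase-Glo Plus luminescence gave the signal.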
SARS PLpro yeast – SARS-CoV PLP inhibition in yeast; S. cerevisiae expressing SARS-CoV PLpro, growth rescue; Potency, µM (highest dose often 32.9 µM), for inactives: at the top dose activity, positive = growth rescue, usual class: activators; 330,000 compounds, 0.19% hits; AID 485353; calls by dose curve; note: 0% is about no effect; nearly all actives have a fitted effect of over 55% in size
* marks the source's active call; other numbers are inactive results; ? = inconclusive; . = no result given; [ ] = remark or other dose. Unless noted, calls come from the whole dose curve; as a rule, active = well fitted curve in the direction sought with a large enough effect; inconclusive = small, poorly fitted or top-dose-only effect, or another doubt; inactive = no such curve, though single readings can be large; an effect the other way counts as inactive or inconclusive. Potency is the fitted concentration of half-maximal effect.

SMILES	Sm TGR inh	LmPK inhibitor	NS1 inh	RE007 growth inh	Tb PYK inh	SARS PLpro yeast
C#CCOc1c(/C=C\c2nc(O)c([N+](=O)[O-])c(=O)[nH]2)cc(Br)cc1OC	35.5µM*	-1.2%	10.0%	5.7%	-0.5%	3.7%
Cc1cc(C)cc(-n2c(SCC(=O)NC3CCCCC3)nc3c([nH]c4ccccc43)c2=O)c1	-9.4%	.	.	.	7.7%	.
CC(=O)Nc1ccc(/C=C2\Sc3ccccc3C2=O)cc1	5.9%	-0.7%	0.3%	5.8%	-4.5%	0.0%
O=C(c1nnsc1S(=O)c1ccc(Cl)cc1)N1CCOCC1 (configuration not stated)	2.51µM*	1.8%	.	?	-8.9%	-24.3%
O=C(CCS(=O)(=O)c1cccc2nonc12)NCCc1ccccc1	?	-11.0%	-2.4%	11.4%	0.9%	-2.3%
C=CCNc1oc(-c2cccs2)nc1S(=O)(=O)c1ccccc1	0.3%	-0.3%	-2.0%	-2.7%	-0.2%	7.6%
CC(=O)c1cccc(NC(=O)CSc2nnc3ccc(-c4ccc(Cl)cc4)nn23)c1	3.9%	.	.	.	0.4%	.
Cc1ccccc1-n1c(-c2ccc(Br)o2)n[nH]c1=S	.	.	.	-2.6%	?	.
CCC(C(=O)Nc1ccc(C(C)C)cc1)n1nc(C)n2c(cc3cc(C)ccc32)c1=O (configuration not stated)	-3.9%	.	.	.	-0.8%	.
Cc1cc(C(=O)NCc2cccs2)c(C)o1	22.4µM*	6.7%	-5.9%	5.1%	1.8%	-2.6%
CCOC(=O)c1ccc(NC(=O)CSc2ncc(S(=O)(=O)c3ccc(C)c(Cl)c3)c(=O)[nH]2)cc1	-3.7%	.	.	.	2.5%	.
COc1ccc(N2C(=O)/C(=C/N(C)C)NC2=S)cc1	-3.6%	?	6.2%	-13.7%	?	0.8%
Cc1ccc(-c2c(C)n3c4c(=O)n(C)c(=O)n(C)c4nc3n2CCCO)cc1	-2.9%	.	.	.	4.6%	.
COCCCn1c(SCC(=O)NCc2ccco2)nc2sc3c(c2c1=O)CCC3	39.8µM*	3.5%	-10.3%	11.7%	4.7%	-6.1%
CCCOc1ccc(-c2nn(-c3ccccc3)cc2C2NC(=O)NC(C)=C2C(=O)OC)cc1C (configuration not stated)	5.4%	.	.	.	-3.5%	.
Cc1ccccc1-c1nc(CS(=O)CC(=O)NCc2ccc3c(c2)OCO3)c(C)o1 (configuration not stated)	?	0.0%	1.6%	-8.8%	-4.2%	6.0%
COc1ccccc1/C=C/c1nc(C#N)c(N2CCN(c3ccccc3)CC2)o1	0.7%	.	.	.	-3.1%	.
Cn1ccnc1C(O)c1cc(C(C)(C)C)c(O)c(C(C)(C)C)c1 (configuration not stated)	17.8µM*	-0.1%	-38.7%	-15.1%	?	-55.5%
C[C@H]1[C@@H]2Cc3ccc(O)cc3[C@]1(C)CCN2C	.	.	.	.	-9.5%[386 µM]	.
CS/C(=C\[N+](=O)[O-])Nc1ccc(Cl)cc1	0.1µM*	8.7%	6.0%	10.5%	0.6%	-4.5%
CCC(=O)Nc1ccccc1	-21.8%	-11.7%	-2.1%	13.0%	1.9%	5.0%
CCn1cc2nc(SCC(=O)Nc3ccccc3C(F)(F)F)n(Cc3ccc(C)cc3)c(=O)c2n1	-13.8%	.	.	.	5.3%	.
CN(C)CC/C=C1/c2ccccc2COc2ccccc21	20µM*	10.1%	.	.	.	-0.3%
COc1ccc(S(=O)(=O)NCCSCc2ccco2)cc1OC	11.2µM*	7.6%	9.8%	4.0%	-3.0%	-1.3%
Cc1ccc(-n2c(Cc3ccccc3)n[nH]c2=S)c(C)c1	-0.1%	-12.3%	5.9%	-23.0%	10µM*	0.2%
O=C(c1ccc(S(=O)(=O)Cc2cc(F)ccc2F)c([N+](=O)[O-])c1)N1CCCCC1	8.91µM*	5.0%	-2.9%	6.7%	-0.2%	2.9%
CCOC(=O)c1ccc(NC(=O)CN2C(=O)CC(c3ccc(C)c(C)c3)=Nc3ccccc32)cc1	-10.4%	.	.	.	3.6%	.
CCOC(=O)N1C(=O)[C@@](c2ccc(Cl)cc2)(C(C)C)N1C(=O)OCC	11.2µM*	-0.1%	-139.1%	2.7%	5.4%	-25.0%

Bioassay records: PubChem BioAssay, National Center for Advancing Translational Sciences (NCATS)
